An excerpt weighted towards active compounds, which were near 19% of everything screened.
HT1080 IDH1KD tx: qHTS for induction of synthetic lethality in tumor cells producing 2HG: qHTS for the HT-1080-IDH1KD cell line; HT-1080 IDH1 knockdown viability, ATP luminescence, 48 h; Potency, µM (series often up to 46.1 µM), for the others: top-dose activity, negative = toxicity, actives largely listed as cytotoxic; 2% of 360,000 active;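 also: potency is read from the fitted curve at half-maximal effect; 0% = DMSO wells and -100% = cell-free medium wells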
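Assay cells: HT-1080 with IDH1 knockdown, 750 per well, RPMI/5% FBS. Exposure: 48 h at 37 °C following 2 h pre-incubation. Read: CellTiter-Glo luminescence; fitted concentration-response, curve class assigned.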
IL-1B inflam inh: qHTS for Inhibitors of Inflammasome Signaling: IL-1-beta AlphaLISA Primary Screen; THP-1 LPS/ATP IL-1B secretion, AlphaLISA, 16 h; active compounds read low; activity change, % at 57.5 µM; 4.7% of 360,000 active; AID 743279, 2014; in the data active = activity change below about -50%; inconclusive = mostly about -30% to -49%
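THP-1 cells pretreated 1 hr with compounds (up to 57.5 uM final), then stimulated with LPS (250 ng/mL final) plus ATP (1.25 mM final); secreted IL-1B measured by AlphaLISA after 16 hr, decreased signal indicating inhibition.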
HT1080-NT tox: qHTS for induction of synthetic lethality in tumor cells producing 2HG: qHTS for the HT-1080-NT fibrosarcoma cell line. HT-1080-NT fibrosarcoma viability, CellTiter-Glo ATP luminescence, 48 h. 1.6% of 360,000 active. Potency, µM (top dose mostly 46.1 µM), inactives show at the highest dose activity, negative = less viability, hits mostly cytotoxic. AID 686970, 2013;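 also: NT is the 2HG producing partner of a matched IDH1 knockdown line; potency is read from the fitted curve at half-maximal effect; 0% = DMSO-treated cells and -100% = media-only wells without cells; nearly all actives have a fitted effect of over 55% in size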
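Fibrosarcoma NT cells, 750 per well in 5% FBS RPMI, were exposed to compound for 48 hours. Viability: CellTiter-Glo luminescence.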
TDP1 cell CPT: qHTS for Inhibitors of human tyrosyl-DNA phosphodiesterase 1 (TDP1): qHTS in cells in presence of CPT. 12% of 420,000 active. chicken DT40 Tdp1-/-;hTDP1 cells + 20 nM CPT, ATP luminescence, 48 h. Potency, µM (top dose mostly 46.2 µM), for inactives: at the highest dose activity change, negative = growth inhibition, most hits filed as inhibitors; also: potency is read from the fitted curve at half-maximal effect; nearly all actives have a fitted effect of over 55% in size
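Chicken DT40 Tdp1-/- cells stably complemented with human TDP1 were seeded at 400 cells/well in medium containing 20 nM camptothecin, exposed to pin-transferred compounds, and grown at 37 °C for at least 48 hr. Viability was read as ATP luminescence.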
TDP1 cell noCPT: qHTS for Inhibitors of human tyrosyl-DNA phosphodiesterase 1 (TDP1): qHTS in cells in absence of CPT; DT40 Tdp1-/- hTDP1 cells, no CPT, ATP luminescence, 48 h; Potency, µM (doses to about 46.2 µM), without a hit: at the highest dose activity change, negative = growth inhibition, most hits filed as inhibitors; 15% of 420,000 active; also: potency is read from the fitted curve at half-maximal effect; nearly all actives have a fitted effect of over 55% in size
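DT40 Tdp1-/-;hTDP1 cells, no CPT (DMSO vehicle only), 400 cells/well; compounds pin-transferred; ≥48 hr, 37 °C; CellTiter-Glo 30 min RT dark, luminescence read.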
Active calls of the source: *; [ ] = another dose, or the depositor's remark. Unless noted, calls follow the shape of the dose curve; as a rule, active = well fitted curve in the direction sought with a large enough effect; inconclusive = small, poorly fitted or top-dose-only effect, or another doubt; inactive = no such curve, though single readings can be large; an effect the other way counts as inactive or inconclusive. Unless noted, % is scaled to controls: 0 for no effect and ±100 for the full control effect.

How did CCCCCC(=O)N1C[C@@H](O)[C@H](n2cc(-c3ccc(F)cc3)nn2)C[C@@H]1c1ccc(C)cc1 do in these assays?
HT1080 IDH1KD tx: -11%; IL-1B inflam inh: -16; HT1080-NT tox: -5%; TDP1 cell CPT: inconclusive; TDP1 cell noCPT: 18µM*

What do the screens show for `Cc1ccc(C)c(NC(=O)C2CCCC2)c1`?
HT1080 IDH1KD tx: 12%; IL-1B inflam inh: -14; HT1080-NT tox: 6%; TDP1 cell CPT: 5%; TDP1 cell noCPT: -3%

Results for CC(=O)N[C@@H]([C@@H](O)[C@H](O)[C@H](O)CO)[C@@H](O)CC(=O)C(=O)O ?
TDP1 cell CPT: 15%; TDP1 cell noCPT: -1%

How did Cn1c2ccccc2c2nnc(SCC(=O)NCc3ccoc3)nc21 do in these assays?
HT1080 IDH1KD tx: 4%; IL-1B inflam inh: 23; HT1080-NT tox: 0%; TDP1 cell CPT: 4%; TDP1 cell noCPT: -23%

What do the screens show for `Cc1ccc(-c2ocnc2C(=O)Nc2ccccc2C(=O)N2CCCC2)cc1`?
HT1080 IDH1KD tx: 5%; IL-1B inflam inh: -24; HT1080-NT tox: 0%; TDP1 cell CPT: inconclusive; TDP1 cell noCPT: inconclusive

What do the screens show for `CCOC(=O)C1=CC[C@@H](c2ccccc2)N(S(=O)(=O)c2ccc(C)cc2)[C@H]1c1ccccc1C`?
HT1080 IDH1KD tx: -2%; IL-1B inflam inh: 13; HT1080-NT tox: -1%; TDP1 cell CPT: 13µM*; TDP1 cell noCPT: 9.2µM*

How did O=C(NCCCN1CCOCC1)c1cc2c(s1)-c1ccccc1OC2 do in these assays?
HT1080 IDH1KD tx: -29%; IL-1B inflam inh: inconclusive; HT1080-NT tox: -21%; TDP1 cell CPT: -30%; TDP1 cell noCPT: -29%

How did CN1CCN(CCCc2c3c(cc4c2CCC4)CCC3)CC1 do in these assays?
HT1080 IDH1KD tx: -3%; IL-1B inflam inh: -2; HT1080-NT tox: -1%; TDP1 cell CPT: inconclusive; TDP1 cell noCPT: inconclusive

Results for COc1ccc(O)c(/C=N\NC(=O)CCn2nnc3ccccc32)c1 ?
HT1080 IDH1KD tx: inconclusive; IL-1B inflam inh: 78; HT1080-NT tox: inconclusive; TDP1 cell CPT: inconclusive; TDP1 cell noCPT: 23µM*

What do the screens show for `O=C(Nc1ccccc1)N1CCCC(c2nc(-c3ccc(F)cc3)no2)C1` (stereo not given)?
HT1080 IDH1KD tx: -10%; IL-1B inflam inh: -15; HT1080-NT tox: -4%; TDP1 cell CPT: inconclusive; TDP1 cell noCPT: 18µM*

How did O=[N+]([O-])c1cc(Cl)ccc1N1CCCC1 do in these assays?
HT1080 IDH1KD tx: 7%; IL-1B inflam inh: 0; HT1080-NT tox: 0%; TDP1 cell CPT: -10%; TDP1 cell noCPT: -36%

What do the screens show for `COCCNC(=S)N1CCN(c2nc(-c3cccc(OC)c3)cs2)CC1`?
HT1080 IDH1KD tx: -9%; IL-1B inflam inh: 17; HT1080-NT tox: -13%; TDP1 cell CPT: inconclusive; TDP1 cell noCPT: inconclusive

Results for CCCn1c2ccccc2c2cnn(CC(=O)NCc3cc(OC)ccc3OC)c(=O)c21 ?
TDP1 cell CPT: 18µM*; TDP1 cell noCPT: inconclusive

How did CCOC(=O)c1ccccc1NC(=O)c1cnc(N2CCOCC2)c2ccccc12 do in these assays?
TDP1 cell CPT: inconclusive; TDP1 cell noCPT: 16µM*

How did O=C(N/N=C/c1ccc(F)cc1)c1sccc1OCc1ccc(F)cc1 do in these assays?
HT1080 IDH1KD tx: 16µM*; IL-1B inflam inh: 46; HT1080-NT tox: 13µM*; TDP1 cell CPT: 16µM*; TDP1 cell noCPT: 18µM*

What do the screens show for `O=C(N/N=C/c1ccc(O)cc1O)c1ccc(CN2C(=O)c3cccc4cccc2c34)cc1`?
HT1080 IDH1KD tx: inconclusive; IL-1B inflam inh: 119; HT1080-NT tox: inconclusive; TDP1 cell CPT: 4.6µM*; TDP1 cell noCPT: 3.7µM*

How did CCOc1ccc(N(CC(=O)NCCSCc2ccco2)S(=O)(=O)c2ccc(F)cc2)cc1 do in these assays?
HT1080 IDH1KD tx: 0%; IL-1B inflam inh: inactive; HT1080-NT tox: -7%; TDP1 cell CPT: inconclusive; TDP1 cell noCPT: 21µM*

What do the screens show for `O=C(c1cc([N+](=O)[O-])ccc1N1CCOCC1)N1CCCC1`?
HT1080 IDH1KD tx: 16%; IL-1B inflam inh: 13; HT1080-NT tox: inconclusive; TDP1 cell CPT: 10%; TDP1 cell noCPT: 2%

Results for COc1cccc(Nc2nc(-c3ccccc3)c3cc(C)ccc3n2)c1 ?
TDP1 cell CPT: 7.3µM*; TDP1 cell noCPT: inconclusive

How did CC(C)S(=O)(=O)C/C(N)=N/OC(=O)c1cc(Cl)cc(Cl)c1 do in these assays?
HT1080 IDH1KD tx: 9%; HT1080-NT tox: 6%; TDP1 cell CPT: 11%; TDP1 cell noCPT: -7%

What do the screens show for `COC(=O)c1ccccc1NC(=O)C1CCN(C(=O)c2ccc(OC)cc2)CC1`?
HT1080 IDH1KD tx: 15%; IL-1B inflam inh: -1; HT1080-NT tox: 22%; TDP1 cell CPT: -3%; TDP1 cell noCPT: -3%

How did Nc1nc(C2CCCN2S(=O)(=O)c2ccc(Cl)cc2)cs1 (stereo not given) do in these assays?
HT1080 IDH1KD tx: 10%; IL-1B inflam inh: -22; HT1080-NT tox: 7%; TDP1 cell CPT: 4%; TDP1 cell noCPT: -12%

How did CCN(CC)C(=O)C1=C(C)N(Cc2ccc(C(C)(C)C)cc2)C(=O)C(CC(=O)NC2CCCCC2)C1 (stereo not given) do in these assays?
HT1080 IDH1KD tx: -2%; IL-1B inflam inh: -26; HT1080-NT tox: -6%; TDP1 cell CPT: 15µM*; TDP1 cell noCPT: 12µM*

What do the screens show for `CNc1nc(Nc2ccc(C)c(Cl)c2)c2cnn(C)c2n1`?
HT1080 IDH1KD tx: inconclusive; IL-1B inflam inh: -26; HT1080-NT tox: -25%; TDP1 cell CPT: 23µM*; TDP1 cell noCPT: 15µM*

What do the screens show for `CCC(=O)C1=C(c2ccccc2)N(C(=O)CC)n2c(nnc2C2CCCCC2)S1`?
TDP1 cell CPT: 9%; TDP1 cell noCPT: -2%

What do the screens show for `C[C@]12C(=O)N(c3ccc(C(F)(F)F)cc3)C(=O)N1[C@@H]1c3ccccc3OC[C@@H]1[C@H]2c1ccccc1`?
HT1080 IDH1KD tx: 0%; IL-1B inflam inh: -9; HT1080-NT tox: 0%; TDP1 cell CPT: 23µM*; TDP1 cell noCPT: inconclusive

Results for CC1(C)C2CCC1(C)C(OC(=O)c1ccccc1C(=O)O)C2 (stereo not given) ?
HT1080 IDH1KD tx: 4%; IL-1B inflam inh: 19; HT1080-NT tox: 21%; TDP1 cell CPT: -1%; TDP1 cell noCPT: -4%

How did O=C(Nc1cccc(F)c1)c1cc(S(=O)(=O)NCCC2=CCCCC2)ccc1F do in these assays?
HT1080 IDH1KD tx: inconclusive; IL-1B inflam inh: -61*; HT1080-NT tox: inconclusive; TDP1 cell CPT: inconclusive; TDP1 cell noCPT: inconclusive

How did CN1CCN(C(=O)c2ccc(F)c(F)c2)CC1 do in these assays?
HT1080 IDH1KD tx: 8%; IL-1B inflam inh: 9; HT1080-NT tox: 11%; TDP1 cell CPT: -2%; TDP1 cell noCPT: 11%
